Screening results deposited in PubChem by The Scripps Research Institute Molecular Screening Center.
CHO-K1 Ca antag: nonselective inhibitor or artifact in parental CHO-K1 cells; ATP-induced calcium, Fluo-8 fluorescence; inhibition, % at 3 µM; actives 0.6% (n = 360,000); AID 602250;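 active = inhibition above a per-plate cutoff, the plate's mean sample inhibition plus 3 SD, cut at about 24% in these data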;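 note: 0% = DMSO plus EC80 ATP and 100% = DMSO alone without ATP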
M1 PAM: positive allosteric modulators of human M1 muscarinic receptor | P11229 | activation, % at 3 µM | AID 588819 | CHO-K1 hM1, Fluo-8 calcium fluorescence, ACh EC20; 0% = ACh EC20, 100% = maximal ACh | actives 0.088% (n = 360,000); in the data active = activation above about 19%, passing the limit was not always enough
Target sequence (P11229 whole entry, looked up): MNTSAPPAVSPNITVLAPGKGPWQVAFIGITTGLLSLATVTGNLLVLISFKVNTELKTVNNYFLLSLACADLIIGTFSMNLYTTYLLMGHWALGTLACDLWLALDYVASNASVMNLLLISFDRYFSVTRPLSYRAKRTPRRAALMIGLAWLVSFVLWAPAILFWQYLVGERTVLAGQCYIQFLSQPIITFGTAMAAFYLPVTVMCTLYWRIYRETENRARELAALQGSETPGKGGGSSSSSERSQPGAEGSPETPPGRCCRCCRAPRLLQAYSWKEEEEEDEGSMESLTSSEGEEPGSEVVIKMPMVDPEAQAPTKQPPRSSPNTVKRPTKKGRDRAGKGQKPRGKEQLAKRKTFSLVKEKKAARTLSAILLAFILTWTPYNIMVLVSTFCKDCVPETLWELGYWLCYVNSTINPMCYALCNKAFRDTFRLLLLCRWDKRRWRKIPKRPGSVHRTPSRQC
M1 antag: blocks human M1 muscarinic receptor | CHO-K1 hM1, Fluo-8 calcium fluorescence, ACh EC80 antagonist | inhibition, % at 3 µM | actives 1.3% (n = 360,000) | AID 588852;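 active = percent inhibition above its own plate's cutoff, namely the mean of that plate's compound wells plus 3 SD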;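 note: peak over basal fluorescence ratio during 140 s after agonist addition; 0% = ACh EC80 plus DMSO and 100% = DMSO alone without agonist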
CHRM1 agonist: human M1 muscarinic receptor agonism; actives 0.33% (n = 360,000); CHO-K1 hM1, Fluo-8 calcium fluorescence, agonist mode; 0% DMSO, 100% acetylcholine EC100; activation, % at 3 µM; P11229;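 active = activation above the run's mean compound activation plus 3 SD, cut at about 16% in these data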;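 note: peak over basal fluorescence ratio within a 140 s kinetic read after compound addition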
M1 ag parental: nonselective activator or artifact in parental CHO-K1 cells | AID 602248 | Fluo-8 calcium fluorescence; scaled to maximal ATP response, vehicle zero | activation, % at 3 µM | actives 0.48% (n = 360,000); in the data active = activation above about 15%;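 note: untransfected CHO-K1 host cells lacking M1 receptor as counterscreen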
M1 PAM parental: counter-screen for M1 PAMs: effect in parental CHO-K1 cells | ATP EC20, Fluo-8 calcium fluorescence; 0% at ATP EC20, 100% at ATP max | activation, % at 3 µM | actives 0.02% (n = 360,000) | AID 602247;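 active = activation above the run cutoff, the mean activation of all test compounds plus 3 SD, cut at about 40% in these data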;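 note: peak over basal fluorescence ratio in a 140 s read after ATP addition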
An asterisk follows results filed as active. Hits are enriched below; roughly 2.4% of the tested compounds scored in any of these assays.

SMILES | CHO-K1 Ca antag | M1 PAM | M1 antag | CHRM1 agonist | M1 ag parental | M1 PAM parental
COc1ccc(NS(=O)(=O)c2ccc(N3CCCCC3)c(N)c2)cc1 | 9 | -13 | 36* | -1 | 13 | -3
CCOC(=O)C1CCN(Cc2cccc(Oc3ccc(Cl)cc3)c2)CC1 | -9 | -25 | 28* | -11 | 0 | 3
N#C/C(=C\c1ccc(N2CCOCC2)o1)C(=O)NC1CCCCC1 | 0 | -3 | 4 | 15 | 16* | 12
COc1cccc(C(=O)C[n+]2ccccc2/C=N/O)c1 | -5 | -20 | 27* | -11 | 3 | 16
Cc1ccc(C(=O)Nc2ccccc2N2CCN(C(=O)C(C)C)CC2)cc1C | 29* | -1 | 11 | -1 | 1 | -27
COc1ccccc1CCN1CCCC(CN(C)CC(C)(C)CO)C1 (stereo not drawn) | -4 | -20 | 47* | -10 | -1 | 7
COc1ccc(-c2cc(C(=O)N3CCN(c4ncccn4)CC3)c3ccccc3n2)cc1OC | 1 | -8 | 25 | -3 | 6 | 1
O=[N+]([O-])c1cccc(COc2ccc(CN3CCCCC3)cc2)c1 | -5 | -31 | 87* | -8 | 2 | -7
CCCNC(=O)C1(C)CCN(C(=O)c2ccc3c(c2)CCO3)C1 (stereo not drawn) | -1 | 31* | -38 | 5 | 0 | 8
Cc1cc(-c2nnc(-c3cccc(Cl)c3)o2)no1 | 2 | 13 | -9 | 6 | 18* | 13
CN1CCN(c2ccc([N+](=O)[O-])cc2C(=O)c2ccc(Br)cc2)CC1 | -8 | -24 | 21* | -7 | 1 | 19
CCCCCCNCc1ccc(Br)cc1 | 4 | -3 | -11 | 16* | 2 | 9
CN1CCN(CCNC(=O)c2ccc3nc(-c4ccc(F)cc4)c(-c4ccc(F)cc4)nc3c2)CC1 | -15 | -21 | 45* | -5 | 2 | 20
O=C(CCn1c(=O)c2sccc2n(CC(=O)OCc2ccccc2)c1=O)NCc1ccco1 | 2 | -7 | 17 | -6 | 6 | 7
Cc1cnc(NC(=O)COc2ccccc2)s1 | 25* | -2 | 15 | -2 | 0 | -9
CCCN(CCC)CCOc1cc(C)ccc1C(C)C | -5 | -27 | 34 | -14 | 1 | 19
CCOc1ccc(OCCC(=O)N(CC)CC(=O)NCc2ccc(Cl)cc2)cc1 | -16 | 3 | -15 | -3 | 1 | 7
CC1(C(=O)NS(=O)(=O)c2ccccc2Cl)CCN1C(=O)C1(c2ccc(Cl)cc2)CC1 (stereo not drawn) | -7 | 2 | -4 | 1 | 0 | 12
N=c1c2c3c(sc2nc2n1CCCCC2)CCCCC3 | -13 | -21 | 92* | -4 | 3 | 8
Cc1[nH]c(C)c(S(=O)(=O)N2c3ccccc3CC2C)c1C(=O)N1CCCCC1 (stereo not drawn) | -14 | 7 | -7 | -4 | 1 | 2
Cc1ccc(N(CC(=O)NC2CCCCC2)C(=O)CNC(=O)c2ccco2)cc1C | -10 | 11 | -10 | -5 | 2 | 8
CC1C(=O)OC(c2ccc(Br)cc2)C(C)(C)C1=O (stereo not drawn) | -13 | -4 | 4 | -4 | 0 | 8
COc1cccc(-c2nc(CS(=O)(=O)CC(=O)NCc3ccccc3)c(C)o2)c1 | 3 | 3 | -6 | -2 | 1 | 16
Nc1c(C(=O)NCC2CCCO2)c2nc3ccccc3nc2n1-c1ccccc1 (stereo not drawn) | 0 | -16 | 28* | 3 | 5 | 7
COc1cc(/C=C2\S/C(=N/S(=O)(=O)c3ccc(C)cc3)NC2=O)c([N+](=O)[O-])cc1OC | 1 | 6 | -4 | 1 | 2 | 9
O=C1c2ccccc2C(=O)N1CC(O)COc1ccccc1Cl (stereo not drawn) | 0 | 2 | 15 | 0 | 1 | -8
